Screening results as filed in PubChem BioAssay.
Myeloid diff MLP: compounds promoting myeloid differentiation; ER-HoxA9 myeloid progenitors, lysozyme-GFP differentiation, flow cytometry; calls only at 10 µM; hit rate 1% among 360,000;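 active means normalized GFP-positive differentiation at or above the plate's own cutoff, the solvent-only control mean plus 3 SD; inconclusive means no clear call, values can overlap the other calls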;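 further: cells exposed to compound for four days before flow analysis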
rCAG RNA binder: molecules binding r(CAG) RNA repeats; inhibition, % at 3 µM; r(CAG) RNA repeat, TO-PRO-1 dye displacement fluorescence; hit rate 1.3% among 370,000;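 active means inhibition above the plate cutoff, the mean of all test compounds on that plate plus 3 SD, cut at about 35% in these data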;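 further: 0% = DMSO alone and 100% = 100 µM mitoxantrone as full dye displacement; higher means more dye released from RNA so lower well fluorescence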
GRIN3A LBD mod: NR3A (human) ligand-binding domain modulation; hit rate 2.5% among 340,000; Tm shift relative to glycine control, % at 25 µM; NR3A LBD differential scanning fluorimetry, Tm shift; 0% = protein alone, 100% = glycine-bound protein;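 active means melting temperature shift of at least 10% of the positive control shift, at one fixed dose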
FAS TE block: inhibitors of human fatty acid synthase thioesterase domain; recombinant FAS-TE, OMFH fluorogenic substrate, fluorescence endpoint; inhibition, % at 15 µM; hit rate 0.67% among 360,000; AID 602261;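 active means compounds whose normalised, plate-corrected inhibition of enzyme fluorescence in the single-dose primary screen is 50% or more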;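 further: 0% = DMSO with enzyme and 100% = substrate without enzyme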
Target sequence (P49327 whole entry, looked up, the tested form may be a part): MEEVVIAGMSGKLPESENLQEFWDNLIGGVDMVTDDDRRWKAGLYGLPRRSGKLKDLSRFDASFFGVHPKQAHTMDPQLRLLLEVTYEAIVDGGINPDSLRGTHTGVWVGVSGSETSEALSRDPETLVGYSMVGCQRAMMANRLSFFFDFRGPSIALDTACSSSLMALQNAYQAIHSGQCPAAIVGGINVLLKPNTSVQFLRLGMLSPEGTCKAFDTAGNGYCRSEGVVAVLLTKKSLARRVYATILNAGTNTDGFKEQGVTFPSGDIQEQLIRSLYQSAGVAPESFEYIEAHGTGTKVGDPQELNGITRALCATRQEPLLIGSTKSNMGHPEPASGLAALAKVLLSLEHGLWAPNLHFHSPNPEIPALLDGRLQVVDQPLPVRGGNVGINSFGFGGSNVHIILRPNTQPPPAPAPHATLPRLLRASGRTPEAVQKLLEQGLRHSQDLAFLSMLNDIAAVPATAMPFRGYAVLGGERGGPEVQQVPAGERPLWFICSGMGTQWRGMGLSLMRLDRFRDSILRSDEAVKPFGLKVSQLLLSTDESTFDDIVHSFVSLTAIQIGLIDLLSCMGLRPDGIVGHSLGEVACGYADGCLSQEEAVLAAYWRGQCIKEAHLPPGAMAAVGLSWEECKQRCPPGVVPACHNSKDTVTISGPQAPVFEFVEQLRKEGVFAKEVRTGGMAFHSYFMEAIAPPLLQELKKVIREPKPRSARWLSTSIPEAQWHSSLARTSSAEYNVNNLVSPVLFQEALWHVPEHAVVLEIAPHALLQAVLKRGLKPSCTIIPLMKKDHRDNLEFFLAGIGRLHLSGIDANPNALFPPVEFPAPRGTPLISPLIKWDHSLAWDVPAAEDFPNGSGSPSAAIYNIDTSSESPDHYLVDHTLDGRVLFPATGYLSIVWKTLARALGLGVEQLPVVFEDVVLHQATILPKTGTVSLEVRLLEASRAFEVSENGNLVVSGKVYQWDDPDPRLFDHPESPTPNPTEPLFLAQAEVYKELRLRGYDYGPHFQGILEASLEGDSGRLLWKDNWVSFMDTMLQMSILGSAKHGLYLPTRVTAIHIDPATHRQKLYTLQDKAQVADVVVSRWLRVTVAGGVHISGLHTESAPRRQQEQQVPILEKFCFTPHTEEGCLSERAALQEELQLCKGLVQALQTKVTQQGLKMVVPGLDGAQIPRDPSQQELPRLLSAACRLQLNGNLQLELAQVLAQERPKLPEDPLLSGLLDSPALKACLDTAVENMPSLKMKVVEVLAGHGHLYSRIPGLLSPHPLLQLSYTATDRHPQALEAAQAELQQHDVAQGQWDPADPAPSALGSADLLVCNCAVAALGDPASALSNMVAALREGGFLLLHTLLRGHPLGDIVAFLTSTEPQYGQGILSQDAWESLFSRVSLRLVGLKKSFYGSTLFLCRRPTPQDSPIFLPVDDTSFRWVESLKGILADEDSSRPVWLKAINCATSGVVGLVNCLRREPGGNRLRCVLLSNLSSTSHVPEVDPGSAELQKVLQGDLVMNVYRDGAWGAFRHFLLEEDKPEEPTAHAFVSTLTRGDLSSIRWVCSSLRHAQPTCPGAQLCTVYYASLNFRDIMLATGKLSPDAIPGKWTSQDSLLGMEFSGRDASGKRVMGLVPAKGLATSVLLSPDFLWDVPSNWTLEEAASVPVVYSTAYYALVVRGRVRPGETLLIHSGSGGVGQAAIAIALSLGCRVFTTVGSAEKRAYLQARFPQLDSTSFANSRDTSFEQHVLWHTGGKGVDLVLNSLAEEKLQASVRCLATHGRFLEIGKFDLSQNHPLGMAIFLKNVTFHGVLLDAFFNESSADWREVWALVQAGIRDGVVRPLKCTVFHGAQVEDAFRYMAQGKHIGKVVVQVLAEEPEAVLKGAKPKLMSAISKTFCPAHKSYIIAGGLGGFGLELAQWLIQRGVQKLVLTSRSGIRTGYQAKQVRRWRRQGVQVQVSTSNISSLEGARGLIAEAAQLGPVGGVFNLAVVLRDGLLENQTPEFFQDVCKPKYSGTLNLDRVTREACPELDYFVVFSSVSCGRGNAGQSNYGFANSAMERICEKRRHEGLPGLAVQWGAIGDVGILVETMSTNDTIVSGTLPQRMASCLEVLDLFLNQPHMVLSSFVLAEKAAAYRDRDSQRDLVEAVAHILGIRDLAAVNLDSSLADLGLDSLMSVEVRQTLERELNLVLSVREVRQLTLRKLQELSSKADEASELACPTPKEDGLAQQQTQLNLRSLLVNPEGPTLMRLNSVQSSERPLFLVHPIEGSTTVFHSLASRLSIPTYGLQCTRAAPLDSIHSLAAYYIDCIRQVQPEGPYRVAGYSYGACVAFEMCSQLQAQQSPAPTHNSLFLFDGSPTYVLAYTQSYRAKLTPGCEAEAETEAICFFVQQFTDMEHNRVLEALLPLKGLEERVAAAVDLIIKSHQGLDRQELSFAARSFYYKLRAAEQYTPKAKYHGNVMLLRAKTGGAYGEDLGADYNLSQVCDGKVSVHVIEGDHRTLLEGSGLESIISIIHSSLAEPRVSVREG
MPTP block: blocks calcium-induced mitochondrial swelling; isolated mouse mitochondria, Ca2+ swelling absorbance, 30 min; inhibition, % at 10 µM; hit rate 1.4% among 360,000; AID 602449;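 active means inhibition of 50% or more, scaled per plate between neutral and stimulator controls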;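 further: 0% = DMSO wells given calcium and 100% = 1 mM EGTA wells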
The depositor's hits bear a star; i = inactive; u = inconclusive; x = no result given; + = active, no number. Only some compounds are listed: those with a hit (about 5.7% of all), similar ones and a draw of the others.

SMILES	Myeloid diff MLP	rCAG RNA binder	GRIN3A LBD mod	FAS TE block	MPTP block
COc1cc(NC(=O)COc2ccc3c(C)cc(=O)oc3c2C)cc(OC)c1OC	u	-2	14*	-4	1
O=C(O)/C=C/C(=O)Nc1ccc(OC(F)(F)F)cc1	i	-3	1	-7	0
Cc1ccccc1C(=O)NC(=S)Nc1sc2c(c1C#N)CCC(C)C2 (stereo not given)	i	3	14*	-63	16
O=C(c1ccccc1)N1CCC2CCN(S(=O)(=O)c3ccccc3)CC21 (stereo not given)	x	1	x	x	x
COc1ccc(S(=O)(=O)Nc2c(O)c3ccccc3oc2=O)cc1	+	4	1	-4	-3
CC(C)Oc1ccc(CNC(=S)Nc2ccccc2)cc1Cl	i	0	-3	17	26
O=C(NCCc1ccc([N+](=O)[O-])cc1)c1ccccc1	i	0	-1	2	2
C[C@H]1CN(S(=O)(=O)C(C)(C)C)[C@@H](CCO)/C1=C\c1ccccc1	x	2	x	x	x
Cc1cccc(C)c1OCc1cc(C(=O)N2CCN3CCCC3C2)no1 (stereo not given)	i	-2	13*	-3	-2
O=C(CCN1C(=O)/C(=C/c2ccc(F)cc2)SC1=S)NNC(=O)c1cccnc1	i	3	-1	-3	38
CC1Oc2cc3oc4c(O)c(O)ccc4c(=O)c3c(O)c2C1(C)C (stereo not given)	i	x	20*	52*	32
Cc1[nH]c(=S)[nH]c(=O)c1CCC1OCCO1	i	-1	14*	-8	0
O=C(c1ccc(COc2ccc(Cl)cc2)o1)N1CCN(Cc2ccc3c(c2)OCO3)CC1	i	-4	0	42	0
CN(c1ccccc1)S(=O)(=O)c1ccc(C(=O)OCC(=O)NCc2ccco2)cc1	i	1	-2	5	1
CNc1nc2ccccc2n1/N=C/c1cccc(OC)c1OC	i	4	32*	3	-1
Cc1nc2ccc(NC(=O)c3cc(S(=O)(=O)N4CCOCC4)ccc3C)cc2s1	i	2	-1	-2	12
COc1ccc(CC(=O)N(C)Cc2ccc(Cl)cc2)cc1S(=O)(=O)N1CCOCC1	i	-8	-1	-4	0
O=C1S/C(=C\c2ccccc2)C(=O)N1CC(O)Cn1c2ccccc2c2ccccc21 (stereo not given)	i	5	0	14	0
CCCNCc1cc(OC)c(OCCC)cc1Cl	+	-2	-1	-3	0
C[C@H](CO)N1C[C@H](C)[C@H](CN(C)Cc2cccc(O)c2)OCc2ccccc2-c2c(n(C)c3ccccc23)C1=O	i	8	x	17	0
COc1ccc(/C=C2\SC(=S)N(CC(=O)NC3C=CS(=O)(=O)C3)C2=O)cc1 (stereo not given)	i	7	1	-1	0
CCCc1cc(-c2[nH]ncc2-c2ccc3c(c2)OCCCO3)c(O)cc1O	i	5	12*	-161	11
Cc1ccc(Nc2nc(COC(=O)COc3ccc(C=O)cc3)cs2)cc1	i	2	10*	15	-1
COc1cc2c(cc1NC(=O)Nc1ccc(F)cc1)oc1ccccc12	i	7	186*	5	36
Fc1ccc(-n2c(-c3ccco3)nc3nc4ccccc4nc32)cc1	+	19	-1	-7	0
SMILES	Myeloid diff MLP	rCAG RNA binder	GRIN3A LBD mod	FAS TE block	MPTP block
Cc1c(-c2nc(N)nc(Nc3ccccc3F)n2)oc2ccccc12	i	12	2	22	-1
COCCCNc1c2c3c(cccc3[nH]c1=O)C(=O)c1ccccc1-2	+	-82	-360	-123	2
COCCOC(=O)c1cc(C(=O)c2cc(F)ccc2O)coc1=N	+	9	-4	-10	5
NC(=O)[C@@H]1CCCN1C(=O)[C@@H](Cc1ccccc1)NC(=O)[C@H]1O[C@@H](n2ccc(=O)[nH]c2=O)[C@H](O)[C@@H]1O	x	1	x	x	x
O=C(N=Nc1c(O)[nH]c2ccccc12)c1cc(-c2ccc(F)cc2)n[nH]1	i	-2	19*	8	1
CCN(CC)CCn1c(=O)n(-c2ccc(Cl)cc2)c(=O)c2c3c(sc21)CN(C)CC3	+	-13	3	-9	13
Cc1ccc2c3c(cccc13)-c1ccccc1C2=O	i	13	-13	18	3
O=C(Nc1ccc(Oc2cccnc2)cc1)C1CCN(Cc2ccccc2F)CC1	i	-5	2	-7	2
Cc1ccc(S(=O)(=O)N[C@H](C(=O)OCC(=O)NC(=O)C2CCCCC2)C(C)C)cc1	i	0	23*	4	0
CCN(c1ccc(C)cc1)S(=O)(=O)c1nnc(NC(=O)c2ccco2)s1	u	44*	-2	0	16
O=[N+]([O-])c1cc(S(=O)(=O)Nc2ccccc2)ccc1N1CCN(c2ccccc2)CC1	i	14	20*	24	1
O=C(O)c1ccc(CSc2n[nH]c(-c3ccco3)n2)cc1	i	7	-2	-7	-1
Fc1ccc2nc(Nc3ccccc3)sc2c1	i	4	19*	18	5
COc1cc(/C=N\NC(=O)c2ccc(-c3ccccc3)cc2)cc(OC)c1OC(C)=O	i	1	-8	11	0
CCOC(=O)Cc1nn[nH]n1	i	-3	-1	-4	1
COC(=O)[C@]12C[C@H](CC(=O)N3CCOCC3)C(=O)N(Cc3cccc4ccccc34)C1=C[C@H](C1CCCC1)O[C@@H]2C	x	4	x	x	x
O=C1CC(NC(=O)C(F)(F)F)c2cc3c(cc21)OCO3 (stereo not given)	i	-3	-3	-6	-1
CC(/C=C1\SC(=S)N(CCC(=O)Nc2ccc(O)cc2)C1=O)=C\c1ccccc1	i	19	14*	4	0
Cn1c(-c2ccsc2)c(-c2cccs2)c2cc(-c3ccc4cc[nH]c4c3)ccc21	i	26	11*	34	-1
CC(C)(C)N1C(=O)c2ccccc2NC(=O)C1C(=O)NCCc1ccccc1 (stereo not given)	i	-1	x	x	-1
Cc1cc(C)c(NC(=O)C2CCCN2CCO)c(C)c1 (stereo not given)	+	-1	-1	-6	-2
